Structures are written as SMILES. Where “and” joins values, the source holds several entries; their conditions need not be identical. Equal entries are not always repeated. Inconclusive results are not listed. A number with no mark means an inactive call. Calls of active or inactive are those of the source. Calls follow the shape of the dose curve; as a rule, active = well fitted cell-killing curve with a large enough effect; inconclusive = small, poorly fitted or top-dose-only effect; inactive = flat fitted curve, though single readings scatter.
Potency is read from the fitted curve at half-maximal effect.

This assay is described as follows: Cellular viability qHTS for adrenocortical cancer (ACC) cell line NCI-H295R (AID 1963990). Also: nearly all actives have a fitted effect of over 60% in size.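 As to activity change, negative = viability loss: 0% = DMSO only wells and -100% = full killing with cytotoxic reference compound.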 As to conditions: CellTiter-Glo ATP luminescence, 48 h; series mostly up to 46.1 µM; activity change, negative = viability loss: at the top concentration. In outline: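 Luminescent ATP read-out (CellTiter-Glo, 20 min RT) after 48 h drug exposure of NCI-H295R cells; a titration up to 46 uM final. Data normalized to doxorubicin (100% inhibition) and DMSO (0%); 4-parameter fit gives IC50, max response.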
`CC/C(=C(/CC)c1ccc(O)cc1)c1ccc(O)cc1`: the Potency was 3.66 µM (active) and 8.91 µM (active). Turning to `N#C/C(=C\c1ccc(O)c(O)c1)C(=O)NCc1ccccc1`, the “activity change, negative = viability loss” value is -18.8%. On to `COc1ccc(CNc2nc(N(CCO)CCO)nc3c2ncn3C(C)C)cc1`, for which the Potency is 15.8 µM (active). Turning to `COc1ccc(NS(=O)(=O)c2ccc(N)cc2)nn1`, the “activity change, negative = viability loss” value is -0.121%. Consider `Cc1[nH]c(/C=C2\C(=O)Nc3ccc(F)cc32)c(C)c1C(=O)NCCN1CCCC1`, for which the Potency was 10.1 µM (active).

As for `COC(=O)[C@H]1[C@@H](O)[C@@]2(O)c3c(OC)cc(O[C@@H]4O[C@@H]([C@@H](O)CO)CO[C@H]4OC)cc3O[C@@]2(c2ccc(OC)cc2)[C@@H]1c1ccccc1`, the “activity change, negative = viability loss” value is -18.6%. As for `COC(=O)c1ccc([C@H]2c3[nH]c4ccccc4c3C[C@H](C(=O)OC)N2C(=O)CCl)cc1`, the Potency is 0.0891 µM (active). As for `C[C@H]1CNC(=O)c2cnn3ccc(nc23)N[C@H](C)c2cc(F)ccc2O1`, the Potency is 8.91 µM (active). Still for that read-out and setting: the value for `O=C(Nc1ncc(SCCN2CCCC2)s1)[C@]1(c2ccc(S(=O)(=O)C3CC3)cc2)C[C@H]1C1CCCCC1` was 7.08 µM (active). For `CC(=O)Nc1cccc(O)c1`, the “activity change, negative = viability loss” value is -13.3%. On to `CC(=O)N1c2ccc(-c3ccc(C(=O)O)cc3)cc2[C@H](Nc2ccc(Cl)cc2)C[C@@H]1C`, for which the Potency was 3.98 µM (active).

In the case of `COC1CCN(C(=O)c2cc(Cc3n[nH]c(=O)c4ccccc34)ccc2F)CC1`, the “activity change, negative = viability loss” value is -14.4%.

With `CC[C@H](CC[C@@H](C)[C@H]1CC[C@H]2[C@@H]3CC=C4C[C@@H](O)CC[C@]4(C)[C@H]3CC[C@]12C)C(C)C`, the “activity change, negative = viability loss” value is -11.6%. Take `Oc1ccc(/C=C/c2cc(O)cc(O)c2)cc1`: the Potency result was “inactive”. In the case of `C[C@]12CCC3=C4CCC(=O)C=C4CC[C@H]3[C@@H]1CC[C@@]2(O)CC#N`, the “activity change, negative = viability loss” value is 3.83%. Still for that read-out and setting: the value for `C=CC[C@@H]1/C=C(\C)C[C@H](C)C[C@H](OC)[C@H]2O[C@@](O)(C(=O)C(=O)N3CCCC[C@H]3C(=O)O[C@H](/C(C)=C/[C@@H]3CC[C@@H](O)[C@H](OC)C3)[C@H](C)[C@@H](O)CC1=O)[C@H](C)C[C@@H]2OC` was -25.9%; that for `CC(C)(C)c1nnc(NS(=O)(=O)c2ccc(N)cc2)s1` was -18.8%. The same measure, in the same setting: under `COC(=O)/C=C/C(=O)OC` stands -16.4%.

Take `COC(=O)C1=C(C)NC(C)=C(C(=O)OCC(C)C)C1c1ccccc1[N+](=O)[O-]` (stereo not given): the Potency was 16.4 µM (active). On to `CN(C)/C(N)=N/C(=N)N`, for which the “activity change, negative = viability loss” value was -26.7%.

As to `C=CC(=O)N1CCC(Oc2cc3c(Nc4ccc(Cl)c(Cl)c4F)ncnc3cc2OC)CC1`, the Potency is 25.1 µM (active). For the molecule `CNc1ncc2cc(-c3cc(NC(=O)NCCC(C)(C)C)c(F)cc3C)c(C)nc2n1`, the Potency was 17.8 µM (active).

Consider `COC(=O)C1=C(C)NC(C)=C(C(=O)OC)C1c1ccccc1[N+](=O)[O-]`, for which the Potency is 9.2 µM (active). Still for that read-out and setting: under `N#Cc1cc2cc(CN3CCC(Nc4ncnc5sc(CC(F)(F)F)cc45)CC3)c(O)cc2n1Cc1cn[nH]c1` stands 8.91 µM (active); under `OCCN1CCN(CC/C=C2/c3ccccc3Sc3ccc(C(F)(F)F)cc32)CC1`, 16.4 µM (active).

With `Cc1nc(NC(=O)N2CCCC2C(N)=O)sc1-c1ccnc(C(C)(C)C(F)(F)F)c1` (stereo not given), the Potency is 12.6 µM (active). As for `N#CN1CCC[C@@H](n2nc(-c3ccc(Oc4ccc(F)cc4F)cc3)c(C(N)=O)c2N)C1`, the “activity change, negative = viability loss” value is -24.4%. `COc1cc(OC)cc(N(CCNC(C)C)c2ccc3ncc(-c4cnn(C)c4)nc3c2)c1`: the Potency was 22.4 µM (active). Consider `CCn1ccnc1CC1COc2ccccc2O1` (stereo not given), for which the “activity change, negative = viability loss” value was -4.28%. In the case of `CC1(C)OC2=C(C(=O)c3ccccc3C2=O)[C@H](NCc2ccccc2)[C@@H]1O`, the Potency is 3.16 µM (active).

Consider `O=c1[nH]sc2cc(Cl)ccc12`, for which the Potency is 3.26 µM (active).

As for `C=C1C(=O)O[C@@H]2[C@H]3C(C)=CC[C@@]34O[C@@]4(C)CC[C@@H]12`, the Potency is 17.8 µM (active). Same read-out and setting: the value for `Cc1ccc(NS(=O)(=O)c2cccc(C#N)c2)c2[nH]cc(C#N)c12` was 0.112 µM (active).

For the molecule `N#Cc1ccc(-c2c(-c3ncn[nH]3)sc(N3CCOCC3)c2C#N)c(F)c1`, the Potency was 4.47 µM (active).

Take `Cn1nccc1Nc1nccc(-c2cc3c(s2)C(C)(C)N(CCN2CCOCC2)C3=O)n1`: the “activity change, negative = viability loss” value is 8.05%. For `CCN(CC)CCNC(=O)c1c(C)[nH]c(/C=C2/C(=O)Nc3ccc(-c4csc(-c5ccccc5)n4)cc32)c1C`, the Potency is 3.55 µM (active). On the same count and under the same terms, the value for `CN[C@@H]1C[C@H]2O[C@@](C)([C@@H]1OC)n1c3ccccc3c3c4c(c5c6ccccc6n2c5c31)C(=O)N[C@H]4O` was 0.15 µM (active). Turning to `CNC(=O)Cn1cc(-c2ccc3c(c2)C(F)CC32NC(=O)N(CC(=O)N(Cc3ccc(F)cc3)C(C)C(F)(F)F)C2=O)cn1` (stereo not given), the “activity change, negative = viability loss” value is -16.8%. Take `Cc1cc(I)ccc1Nc1c(C(=O)NOCC2CC2)cc(F)c(F)c1F`: the Potency is 3.98 µM (active).

With `CCCS(=O)(=O)c1nc(NC2CC2)cc(-c2ccc3c(ccn3C3CC(C)(C)NC(C)(C)C3)c2)n1`, the Potency was 2.18 µM (active).

(Values after PubChem BioAssay (NCATS).)
